Screens (PubChem BioAssay)
In the library only some 3.1% were active in any assay of this set; here they are far more common.
Peg3 prom inh = Peg3 promoter activity inhibition. HeLa PEG-Prom luciferase reporter, luminescence, overnight. 1.7% of 360,000 active. inhibition, % at 20 µM. AID 588405;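 active means inhibition of at least 50% at 20 µM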
ABHD5 PLIN5 PPI = inhibitors of human ABHD5-perilipin-5 interaction; inhibition, % at 4 µM; Split G. princeps luciferase complementation, luminescence, 4 h; 0.78% of 360,000 active; Q00G26+Q8WTS1;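 active means inhibition above the mean inhibition across every tested compound plus 3 SD, cut at about 22% in these data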;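 further: 0% = DMSO only wells and the 100% control is not disclosed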
Target sequence (Q00G26 whole entry, looked up): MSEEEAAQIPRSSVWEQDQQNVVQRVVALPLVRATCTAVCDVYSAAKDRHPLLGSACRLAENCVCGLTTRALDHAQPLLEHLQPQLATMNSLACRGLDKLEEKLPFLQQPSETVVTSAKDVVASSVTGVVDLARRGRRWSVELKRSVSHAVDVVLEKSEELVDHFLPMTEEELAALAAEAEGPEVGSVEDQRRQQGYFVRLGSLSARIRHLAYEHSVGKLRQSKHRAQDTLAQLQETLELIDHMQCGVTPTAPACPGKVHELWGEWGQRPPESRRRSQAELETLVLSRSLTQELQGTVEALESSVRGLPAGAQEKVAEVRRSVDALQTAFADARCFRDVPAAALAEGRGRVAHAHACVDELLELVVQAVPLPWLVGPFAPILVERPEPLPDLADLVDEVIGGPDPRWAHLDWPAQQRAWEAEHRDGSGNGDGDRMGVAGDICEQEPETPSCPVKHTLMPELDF
Target sequence (Q8WTS1 whole entry, looked up): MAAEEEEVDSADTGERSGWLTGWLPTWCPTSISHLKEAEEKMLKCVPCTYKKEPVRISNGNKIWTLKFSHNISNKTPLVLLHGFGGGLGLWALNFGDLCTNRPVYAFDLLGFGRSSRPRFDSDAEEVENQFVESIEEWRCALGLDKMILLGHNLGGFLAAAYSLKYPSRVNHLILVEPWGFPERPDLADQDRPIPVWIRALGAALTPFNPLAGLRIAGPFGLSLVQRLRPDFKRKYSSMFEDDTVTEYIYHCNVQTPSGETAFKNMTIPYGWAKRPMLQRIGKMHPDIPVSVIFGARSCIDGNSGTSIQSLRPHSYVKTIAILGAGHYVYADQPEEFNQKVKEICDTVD
KKLEB tox = counter-screen for CF NF-kB inhibitors: cytotoxicity | KKLEB CF airway cells viability, ATPlite luminescence, overnight; stronger effect = lower value; cells stimulated with P. aeruginosa culture filtrate | AID 602141 | 0.36% of 360,000 active | activity change (cytotoxicity), % at 5 µM;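 active means corrected activity change at or below -50% at 5 µM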
HIF-2a inh = inhibitors of HIF-2a; 786-0 RCC cells HIF-2a reporter, luciferase luminescence, overnight; inhibition, % at 18.8 µM; 0.72% of 360,000 active;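 active means inhibition of the luminescence signal of 40% or more relative to plate controls, in a single-dose primary screen at 18.75 µM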
CF NFkB block = inhibitors of cystic fibrosis induced NF-kB | AID 588850 | KKLEB NF-kB-GFP reporter, PAF-induced, GFP fluorescence overnight | inhibition, % at 5 µM | 0.86% of 360,000 active;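 active means at least 50% inhibition at 5 µM, scaled per plate between neutral and stimulator controls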;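 further: PAF is a Pseudomonas aeruginosa culture filtrate used as stimulus; plate controls were PAF-stimulated DMSO wells for no effect and unstimulated DMSO wells for full effect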
TRPM1 prom inh = reduces MITF-dependent TRPM1 promoter luciferase signal | SK-MEL-5 TRPM1 promoter luciferase, 24 h | inhibition, % at 12.5 µM | 0.83% of 330,000 active;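 active means mean inhibition across replicates of 60% or more, whatever share of single replicates reaches that level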
Numbers without * were called inactive; / = not tested or not shown.

SMILES | Peg3 prom inh | ABHD5 PLIN5 PPI | KKLEB tox | HIF-2a inh | CF NFkB block | TRPM1 prom inh
CC(=O)Nc1sc(C)c(C)c1C(=O)OCC(=O)NCc1ccccc1 | -12.5 | 0.4 | -2.6 | -18.5 | -6.7 | 15.1
CSc1ccccc1NC(=O)CN1CC(C)OC(C)C1 (centres undefined) | 28.0 | 1.1 | -0.4 | 8.0 | 6.3 | 1.8
COc1ccc(S(=O)(=O)NCc2ccco2)c2ccccc12 | 27.6 | 23.0* | -15.8 | -13.3 | 1.4 | 2.7
CC(C)C(=O)N1CCCC1(C)C(=O)NCc1ccccn1 (centres undefined) | 0.2 | 4.5 | -3.3 | 2.8 | 15.6 | /
C=C/C(C)=C/CC1C(=C)CCC2C(C)(C(=O)O)CCCC12C (centres undefined) | 6.8 | -12.6 | 3.3 | 9.7 | -6.2 | -1.1
C=CCn1c(=O)c2ccccc2n2c(SCC(=O)NC(C)C)nnc12 | 2.1 | -2.7 | 2.1 | -6.4 | -4.2 | -5.1
CCCCCCN1C[C@@H](n2cc(-c3ccc(F)cc3)nn2)[C@H](O)C[C@@H]1c1ccc(OC)cc1 | 60.9* | 6.6 | -2.3 | -27.1 | -15.9 | /
COc1ccccc1N=C(C)C1=C(O)CC(c2ccccc2)CC1=O (centres undefined) | 9.4 | 3.3 | -5.3 | 13.4 | 52.7* | 11.3
COC(=O)c1ccc(COC(=O)c2ccc(CS(=O)(=O)c3ccc(C)cc3)cc2)cc1 | -1.7 | 6.8 | -8.0 | 6.9 | 20.4 | -11.5
COC(=O)C1=C(C(=O)OC)[C@@H]2N(C)c3ccc(OC)cc3[C@@]23C[C@@H](C(=O)OC)N(C(=O)c2cccs2)C3=N1 | 19.4 | -6.7 | 0.1 | 5.5 | 54.4* | 8.8
Cc1ccc(Cc2c(-c3ccco3)nc3ccc(Br)cn23)cc1 | -172.3 | 58.1* | -9.5 | -16.1 | 47.5 | /
COc1ccccc1CNc1ncc(-c2ccc(F)cc2)n1C | -37.2 | 1.4 | -5.5 | -39.1 | -24.7 | -7.7
Cc1cc(C)cc(N=Cc2ccc([N+](=O)[O-])s2)c1 | 50.7* | -3.8 | 1.5 | 8.8 | -0.8 | 28.0
CCCCCCN1C[C@@H](n2cc(-c3ccc(F)cc3)nn2)[C@H](O)C[C@@H]1c1ccc(Cl)cc1 | 68.9* | 5.5 | 10.8 | -84.5 | 28.6 | /
NS(=O)(=O)c1ccc(CCNC(=O)CCCCCn2c(=S)[nH]c3ccc(Br)cc3c2=O)cc1 | 61.6* | 6.3 | -32.5 | 18.2 | 6.7 | 16.0
O=C(Nc1ccc(Cl)c([N+](=O)[O-])c1)C(Sc1ccccc1)c1ccccc1 (centres undefined) | 52.9* | -11.8 | -7.7 | 17.9 | 49.8 | -3.6
COc1ccccc1OCc1nnc(SCC(=O)Nc2nnc(C3CC3)s2)n1C | 3.0 | 0.3 | -5.9 | 7.4 | -8.6 | -8.0
CC(=O)Nc1ccc(S(=O)(=O)NNC(=O)COc2cccc3ccccc23)cc1 | -6.2 | 2.9 | 14.5 | 13.7 | -3.9 | 3.2
CC1CCCCC1NC(=O)NC(=O)CCl (centres undefined) | 55.0* | 2.0 | -4.6 | 12.7 | 11.1 | /
COC(=O)C1=C(C(=O)OC)[C@@H]2N(Cc3ccccc3)c3ccccc3[C@@]23C[C@@H](C(=O)OC)N(C(=O)c2cc(C)oc2C)C3=N1 | 55.0* | 2.0 | -23.9 | 5.3 | 46.1 | -1.1
CC[n+]1ccc(/C=C2\Sc3ccccc3N2CCCS(=O)(=O)[O-])c2ccccc21 | 8.5 | 1.6 | 16.6 | 6.0 | -8.4 | 7.7
CCCCn1c(=N)n(CC(O)COc2cccc(C)c2)c2ccccc21 (centres undefined) | 69.7* | 1.8 | -8.7 | 6.6 | 5.0 | 0.6
S=c1[nH]nc(-c2ccncc2)n1/N=C/C=C/c1ccccc1 | -10.0 | -6.9 | -7.8 | 17.3 | 24.2 | -13.3
C=CCC[C@H](Cc1ccc(F)cc1)C(=O)OC[C@@H](Cc1c[nH]c2ccccc12)NC(=O)[C@@H](CC=C)CC(=O)N[C@@H](CO)Cc1ccccc1 | 28.9 | -15.1 | -26.3 | -8.4 | 17.1 | 1.6
O=[N+]([O-])c1ccc(CSc2nnc(Cc3ccccc3)o2)cc1 | 7.6 | 2.1 | 3.6 | 13.9 | -12.0 | 5.5
SMILES | Peg3 prom inh | ABHD5 PLIN5 PPI | KKLEB tox | HIF-2a inh | CF NFkB block | TRPM1 prom inh
C=CCN=C1NN=C(c2ccc3c(c2)OCCO3)CS1 | 2.0 | -18.1 | -9.7 | -17.3 | 6.5 | 68.6*
Cc1[nH]c2c(C)cccc2c1CCNC(=O)c1ccc2c(c1[N+](=O)[O-])C(=O)c1ccccc1C2=O | 102.5* | 10.5 | -3.9 | -10.1 | -7.1 | 9.9
C/C(=N\NC(=O)COc1ccc(C(C)(C)C)cc1)c1cc2ccccc2o1 | -191.1 | -9.1 | -57.7* | -190.6 | -3.1 | -60.4
N#C/C(=N\Nc1cccc([N+](=O)[O-])c1)C(=O)c1ccc(Br)cc1 | 20.7 | -4.4 | -54.8* | -76.4 | 51.3* | 43.4
COc1ccc2sc3c(=O)[nH]c4ccccc4c3c2c1 | 24.7 | 1.1 | -25.9 | 16.5 | 62.6* | 45.9
COCCNS(=O)(=O)c1ccc(OCC(=O)OC)c(Cl)c1 | -3.9 | -2.2 | 7.8 | 28.9 | 0.5 | -1.9
Cc1ccc2nc(C)cc(N/N=C/c3cccc(O)c3)c2c1 | -4.5 | -5.7 | -1.0 | -38.0 | 11.2 | -19.8
CC1=C(C(=O)N2CCOCC2)CC(CC(=O)NCc2cccc3ccccc23)C(=O)N1Cc1ccc(C(C)(C)C)cc1 (centres undefined) | 7.9 | 9.0 | -3.6 | -1.9 | -40.1 | /
O=C(O)CCCNC(=O)/C(=C\c1ccc(Cl)cc1)NC(=O)c1ccccc1Br | 3.0 | -1.2 | 11.2 | 16.2 | -23.2 | -2.1
NC(Cc1ccc(F)cc1)c1csc(NC(=O)NC(c2ccccc2)c2ccccc2)n1 (centres undefined) | 96.2* | -4.2 | -30.9 | -16.6 | 31.3 | /
C[C@H]1C[C@H]2[C@@H]3CCC4=CC(=O)C=C[C@]4(C)[C@@]3(Cl)[C@@H](O)C[C@]2(C)[C@@]1(O)C(=O)CO | -12.8 | 2.2 | -23.9 | 25.1 | 64.3* | -23.6
CCNC(=O)C1(C)CCCN(C(=O)c2ccc(C(F)(F)F)nc2C)C1 (centres undefined) | 15.4 | 1.6 | -10.1 | 12.0 | 9.5 | /
O=C(NCCC1=CCCCC1)C1CCC(CNc2nc(=S)[nH]c3ccccc23)CC1 (centres undefined) | 40.1 | -8.9 | -1.8 | 16.3 | 3.7 | 64.0*
Cc1cc(-c2nn(-c3ccccc3F)cc2CN(C)CC(O)CO)c(C)s1 (centres undefined) | 8.8 | 3.1 | 1.0 | 5.7 | 9.4 | 6.3
Cc1ccc(N(CC(=O)N2CCCC2)S(C)(=O)=O)c(C)c1 | -10.9 | 0.6 | 22.8 | 13.7 | -15.9 | 12.8
CCn1c(=O)cc(SCC(=O)NCc2ccc(C)cc2)c2ccccc21 | 2.4 | 1.6 | -12.4 | 2.7 | -8.2 | 2.5
CCN(CC)CCOCCOc1ccccc1F | 12.4 | 1.3 | -4.7 | 8.9 | 11.9 | -5.5
Cc1ccc(C(=O)Nc2ccc(N3CCN(C(=O)c4cccs4)CC3)cc2)c(Cl)c1 | 20.1 | -0.7 | -0.9 | -15.4 | 22.4 | 1.4
